PubChem BioAssay AID1159580 (chemical genetic matrix, 2015)
Among all 5,500 compounds or so, about 2,000 (36%) were called active. Another 18% or so got no clear call; they are omitted. No stated cut-off is given here; in the data, active means normalized growth mostly below about 0.91 (no sharp cut-off); inconclusive means no clear call, values can overlap the other calls; inactive means mostly above about 0.92. Some of the results follow.

Assay: chemical genetic growth profiling, strain panel (AID 1159580);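 further: tested at 20 µM; growth read once vehicle control cultures reached saturation at 30 °C; 1 = growth at the plate median or of vehicle wells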
Conditions: growth OD

Measured: normalized growth

CCOc1nc2cccc(C(=O)OC(C)OC(=O)OC3CCCCC3)c2n1Cc1ccc(-c2ccccc2-c2nn[nH]n2)cc1 (configuration not stated)
inactive: S. cerevisiae deletion strains, locus YJR075W, strain HOC1, stronger effect = lower value 0.989 | S. cerevisiae deletion strains, locus YKL009W, strain mrt4, stronger effect = lower value 1.1 | S. cerevisiae deletion strains, locus YKL068W, stronger effect = lower value 0.997 | S. cerevisiae deletion strains, locus YKL085W, strain MDH1 (second series), stronger effect = lower value 0.994 | S. cerevisiae deletion strains, locus YKL085W, strain MDH1, stronger effect = lower value 0.994 | S. cerevisiae deletion strains, locus YKL160W, strain elf1, stronger effect = lower value 1.02 | S. cerevisiae deletion strains, locus YKL190W, strain CNB1, stronger effect = lower value 0.999 | S. cerevisiae deletion strains, locus YKR001C, strain vps1, stronger effect = lower value 0.963 | S. cerevisiae deletion strains, locus YKR026C, strain gcn3, stronger effect = lower value 1.03 | S. cerevisiae deletion strains, locus YKR091W, strain srl3, stronger effect = lower value 1.02 | S. cerevisiae deletion strains, locus YLL001W, strain dnm1, stronger effect = lower value 1.03 | S. cerevisiae deletion strains, locus YLL026W, stronger effect = lower value 1.01 | S. cerevisiae deletion strains, locus YLL041C, strain sdh2, stronger effect = lower value 1.01 | S. cerevisiae deletion strains, locus YLR027C, strain aat2, stronger effect = lower value 1.02 | S. cerevisiae deletion strains, locus YLR039C, strain RIC1, stronger effect = lower value 0.815 | S. cerevisiae deletion strains, locus YLR058C, strain SHM2, stronger effect = lower value 1.01 | S. cerevisiae deletion strains, locus YLR102C, strain apc9, stronger effect = lower value 0.998 | S. cerevisiae deletion strains, locus YLR113W, strain HOG1, stronger effect = lower value 1.03 | S. cerevisiae deletion strains, locus YLR221C, strain rsa3, stronger effect = lower value 1.01 | S. cerevisiae deletion strains, locus YLR258W, strain gsy2, stronger effect = lower value 1.02 | S. cerevisiae deletion strains, locus YLR262C, strain YPT6, stronger effect = lower value 0.797 | S. cerevisiae deletion strains, locus YLR268W, strain sec22, stronger effect = lower value 0.981 | S. cerevisiae deletion strains, locus YLR320W, strain mms22, stronger effect = lower value 0.999 | S. cerevisiae deletion strains, locus YLR330W, strain CHS5, stronger effect = lower value 1 | S. cerevisiae deletion strains, locus YLR342W, strain FKS1 (second series), stronger effect = lower value 0.862 | S. cerevisiae deletion strains, locus YLR342W, strain FKS1, stronger effect = lower value 1.02 | S. cerevisiae deletion strains, locus YLR357W, strain rsc2, stronger effect = lower value 1.07 | S. cerevisiae deletion strains, locus YLR370C, strain arc18, stronger effect = lower value 1.02 | S. cerevisiae deletion strains, locus YLR371W, strain rom2, stronger effect = lower value 0.997 | S. cerevisiae deletion strains, locus YLR384C, strain iki3, stronger effect = lower value 1.01 | S. cerevisiae deletion strains, locus YLR418C, strain cdc73, stronger effect = lower value 0.959 | S. cerevisiae deletion strains, locus YML016C, strain PPZ1, stronger effect = lower value 1.01 | S. cerevisiae deletion strains, locus YML032C, strain rad52, stronger effect = lower value 1 | S. cerevisiae deletion strains, locus YML120C, strain ndi1, stronger effect = lower value 1.04 | S. cerevisiae deletion strains, locus YML124C, strain tub3, stronger effect = lower value 1 | S. cerevisiae deletion strains, locus YMR058W, strain fet3, stronger effect = lower value 1.02 | S. cerevisiae deletion strains, locus YMR078C, strain ctf18, stronger effect = lower value 1.01 | S. cerevisiae deletion strains, locus YMR125W, strain sto1, stronger effect = lower value 1.06 | S. cerevisiae deletion strains, locus YMR129W, stronger effect = lower value 1.03 | S. cerevisiae deletion strains, locus YMR205C, strain PFK2, stronger effect = lower value 0.99 | S. cerevisiae deletion strains, locus YMR223W, strain ubp8, stronger effect = lower value 0.984 | S. cerevisiae deletion strains, locus YMR231W, strain pep5, stronger effect = lower value 1.02 | S. cerevisiae deletion strains, locus YMR263W, strain SAP30, stronger effect = lower value 1 | S. cerevisiae deletion strains, locus YMR307W, strain GAS1, stronger effect = lower value 0.734 | S. cerevisiae deletion strains, locus YNL067W, strain RPL9B, stronger effect = lower value 0.992 | S. cerevisiae deletion strains, locus YNL071W, strain lat1, stronger effect = lower value 1.02 | S. cerevisiae deletion strains, locus YNL128W, strain TEP1, stronger effect = lower value 0.995 | S. cerevisiae deletion strains, locus YNL153C, strain GIM3, stronger effect = lower value 1 | S. cerevisiae deletion strains, locus YNL183C, strain NPR1, stronger effect = lower value 0.968 | S. cerevisiae deletion strains, locus YNL209W, strain ssb2, stronger effect = lower value 1 | S. cerevisiae deletion strains, locus YNL233W, strain BNI4, stronger effect = lower value 0.999 | S. cerevisiae deletion strains, locus YNL248C, strain rpa49, stronger effect = lower value 1.02 | S. cerevisiae deletion strains, locus YNL250W, strain rad50, stronger effect = lower value 0.991 | S. cerevisiae deletion strains, locus YNL271C, strain bni1, stronger effect = lower value 1 | S. cerevisiae deletion strains, locus YNL298W, strain CLA4, stronger effect = lower value 1 | S. cerevisiae deletion strains, locus YNL307C, strain MCK1, stronger effect = lower value 0.995 | S. cerevisiae deletion strains, locus YNL322C, strain KRE1 (second series), stronger effect = lower value 1.03 | S. cerevisiae deletion strains, locus YNL322C, strain KRE1, stronger effect = lower value 1 | S. cerevisiae deletion strains, locus YNR049C, strain mso1, stronger effect = lower value 1.04 | S. cerevisiae deletion strains, locus YNR052C, strain pop2, stronger effect = lower value 1 | S. cerevisiae deletion strains, locus YOL006C, strain TOP1, stronger effect = lower value 0.763 | S. cerevisiae deletion strains, locus YOL012C, strain htz1 0.976 | S. cerevisiae deletion strains, locus YOL147C, strain pex11, stronger effect = lower value 1 | S. cerevisiae deletion strains, locus YOR001W, strain rrp6, stronger effect = lower value 1.02 | S. cerevisiae deletion strains, locus YOR061W, strain CKA2, stronger effect = lower value 1 | S. cerevisiae deletion strains, locus YOR069W, strain VPS5, stronger effect = lower value 1 | S. cerevisiae deletion strains, locus YOR070C, strain gyp1, stronger effect = lower value 1 | S. cerevisiae deletion strains, locus YOR080W, strain dia2, stronger effect = lower value 1.02 | S. cerevisiae deletion strains, locus YOR083W, strain WHI5, stronger effect = lower value 1.01 | S. cerevisiae deletion strains, locus YOR106W, strain vam3, stronger effect = lower value 0.983 | S. cerevisiae deletion strains, locus YOR136W, strain idh2, stronger effect = lower value 0.984 | S. cerevisiae deletion strains, locus YOR144C, strain elg1, stronger effect = lower value 0.993 | S. cerevisiae deletion strains, locus YOR184W, strain ser1, stronger effect = lower value 0.952 | S. cerevisiae deletion strains, locus YOR231W, strain MKK1, stronger effect = lower value 0.998 | S. cerevisiae deletion strains, locus YOR265W, strain rbl2, stronger effect = lower value 1.02 | S. cerevisiae deletion strains, locus YOR270C, strain vph1, stronger effect = lower value 1.04 | S. cerevisiae deletion strains, locus YOR290C, strain snf2, stronger effect = lower value 1.02 | S. cerevisiae deletion strains, locus YOR316C, strain cot1, stronger effect = lower value 0.996 | S. cerevisiae deletion strains, locus YPL051W, strain arl3, stronger effect = lower value 0.999 | S. cerevisiae deletion strains, locus YPL055C, strain LGE1, stronger effect = lower value 0.988 | S. cerevisiae deletion strains, locus YPL078C, strain atp4, stronger effect = lower value 1.05 | S. cerevisiae deletion strains, locus YPL106C, strain sse1, stronger effect = lower value 0.993 | S. cerevisiae deletion strains, locus YPL240C, strain hsp82, stronger effect = lower value 1.01 | S. cerevisiae deletion strains, locus YPL241C, strain CIN2, stronger effect = lower value 1 | S. cerevisiae deletion strains, locus YPL256C, strain CLN2, stronger effect = lower value 0.961 | S. cerevisiae deletion strains, locus YPR119W, strain clb2, stronger effect = lower value 0.992 | S. cerevisiae deletion strains, locus YPR141C, strain kar3, stronger effect = lower value 0.998 | S. cerevisiae deletion strains, locus YPR163C, strain tif3, stronger effect = lower value 0.99 | S. cerevisiae deletion strains, locus YPR167C, strain met16, stronger effect = lower value 1 | S. cerevisiae deletion strains, strain wtn01, stronger effect = lower value 0.989 | S. cerevisiae strains, strain wild type, stronger effect = lower value 0.997
active: S. cerevisiae deletion strains, locus YLR262C, strain YPT6 (second series), stronger effect = lower value 0.826
